Test results: PubChem BioAssay AID651814 (National Center for Advancing Translational Sciences (NCATS), 2012)
The campaign covered roughly 2,100 compounds. About 590 (28%) were called active. Roughly 42% stayed inconclusive and do not appear here. The list shows a part of the results. Values without a mark were called inactive. The call rests on the fitted dose curve; in most records, active means well fitted inhibition curve with a large enough effect; inconclusive means small, poorly fitted or top-dose-only effect; inactive means flat fitted curve, though single readings scatter.

Molecular target: DNA dC->dU-editing enzyme APOBEC-3F (Homo sapiens) (UniProt Q8IUX4)
Sequence (Q8IUX4 whole entry, looked up): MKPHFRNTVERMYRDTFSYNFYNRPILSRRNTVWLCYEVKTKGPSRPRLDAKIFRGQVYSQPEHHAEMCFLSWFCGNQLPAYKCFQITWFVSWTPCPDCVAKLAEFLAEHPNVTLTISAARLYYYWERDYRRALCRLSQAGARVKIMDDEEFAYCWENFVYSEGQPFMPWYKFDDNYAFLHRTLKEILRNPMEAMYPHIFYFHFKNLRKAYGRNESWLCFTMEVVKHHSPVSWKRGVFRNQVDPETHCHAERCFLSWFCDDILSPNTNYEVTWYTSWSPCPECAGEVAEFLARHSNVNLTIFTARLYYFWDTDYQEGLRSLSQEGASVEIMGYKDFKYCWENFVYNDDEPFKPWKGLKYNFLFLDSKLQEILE
Assay: qHTS for inhibitors of Vif-A3F interactions: Cherry picks; further: nearly all actives have a fitted effect of over 70% in size;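 on max response: % of control where 0% means no effect; active compounds raise eYFP fluorescence by blocking Vif-driven A3F loss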
Conditions: HeLa A3F-eYFP + Vif (tagged APOBEC3F with the HIV-1 protein that degrades it), eYFP fluorescence, 24 h
From the text: The recent discovery and characterization of host restriction factors, which provide a potent defense to invading retroviruses, has provided new targets for antiviral drug development. APOBEC3G (A3G) and APOBEC3F (A3F) are potent cytidine deaminases that block HIV-1 replication; HIV-1 expresses the Vif protein, which counteracts A3G and A3F by binding to them and inducing their proteasomal degradation. The Vif-A3G and Vif-A3F interactions provide two potential targets for development of small molecules which can interfere with the ability of Vif to degrade A3G or A3F. […] To identify inhibitors that can interfere with Vif mediated degradation of A3G and A3F, we have developed Hela cell lines that stably express A3G or A3F tagged with eYFP at the C-terminal end (A3G-eYFP or A3F-eYFP, respectively) and Vif. In the absence of an inhibitor, Vif induces degradation of A3G-eYFP and A3F-eYFP, and the cells are not fluorescent. In the presence of an inhibitor, it is expected that Vif will be unable to degrade A3G-eYFP and/or A3F-eYFP, resulting in an increase in yellow fluorescence. In this assay, Vif A3F was screened against the cherry picks ordered from the MLSMR. NIH Chemical Genomics Center [NCGC] NIH Molecular Libraries Probe Centers Network [MLPCN] MLPCN Grant: MH093245 Assay Submitter (PI): Vinay Pathak, National Cancer Institute
A3F-Vif cells were harvested from T225 flask and resuspended in phenol free OPTI-MEM medium with 5% FBS. Then 5 uL of 140,000 cells/mL resuspended cells was dispensed into each well of low base Aurora COC 1,536-well plates (black walled, clear bottom) using a Multidrop Combi dispenser. After overnight culture at 37 deg C with 5% CO2, a total of 23 nL of compounds at 5 selected concentrations from the NPC or positive control (2 mM stock of MG132) in DMSO was transferred to each well of the assay plate using a pintool (Kalypsys, San Diego, CA), and the plates were further incubated at 37 deg C with 5% CO2 for 24 hours. After that, the plates were measured on Acumen Explorer (TTP Lab Tech). The fluorescence was detected by 488 nm/Ex and […].
Potency means the concentration at half of the fitted maximal effect.

Row | SMILES | max response [%] | Potency
1 | COCCCN(C(C)=O)c1nc(-c2ccc(OC)cc2)cs1 | -29.1 | –
2 | CCOc1cc(C(=O)NN=C2CCCC2)cc(OCC)c1OCC | -3.9 | –
3 | COc1cc(Cl)c(C)cc1NC(=O)CN1CCN(C(=O)C2CC2)CC1 | -14.7 | –
4 | COc1ccc2nc3ccccc3nc2c1NC(=O)c1ccc(Cl)cc1 | – | 16.4 µM (active)
5 | COc1ccc(/C=C/C=C2\NC(=S)NC2=O)cc1 | -26 | –
6 | CN1C(=O)N(C)c2ccc(C=O)c3cccc1c23 | -1.54 | –
7 | COc1ccc(C(=O)Nc2cccc(/C=C/c3nc4ccccc4c(=O)[nH]3)c2)cc1 | – | 12.5 µM (active)
8 | O=C1COc2ccc(C(=O)CSc3nc4ccccc4c(=O)n3-c3ccc(Cl)c(Cl)c3)cc2N1 | – | 18.4 µM (active)
9 | COc1cc(C(=O)OCC(=O)Nc2ccc(N3CCOCC3)cc2)ccc1OCC(C)C | 1.41 | –
10 | Cc1cc2ccccn2c1C(=O)c1ccc([N+](=O)[O-])o1 | – | 11.6 µM (active)
11 | Cc1cccc(-n2c(N)c(-c3nc4ccccc4n3C)c3nc4ccccc4nc32)c1 | -0.799 | –
12 | COc1cc(NC(=O)c2ccco2)c(C(=O)OCC(=O)c2c[nH]c3ccccc23)cc1OC | -11.7 | –
13 | COc1cc(OC)cc(C(=O)Nc2ccccc2C(=O)NC2CC2)c1 | -22.6 | –
14 | Cc1ccc(N=C2NC(=O)CC(C(=O)Nc3ccc4c(c3)OCO4)S2)cc1 (stereo not given) | -22.7 | –
15 | N#CCSc1ccccc1NC(=O)CN1C(=O)NC(CCc2ccccc2)C1=O (stereo not given) | -19.2 | –
16 | COc1ccc(N=Cc2sc(O)c3ccccc23)cc1 | – | 8.86 µM (active)
17 | O=C(Nc1ccc(Cl)cn1)c1cccc(S(=O)(=O)N2CCCCCC2)c1 | -1 | –
18 | C[n+]1ccc(/C=C/c2c[nH]c3ccccc23)cc1 | – | 9.2 µM (active)
19 | Cc1cccc(NC(=O)/C=C/c2ccc([N+](=O)[O-])s2)c1 | – | 3.26 µM (active)
20 | Cc1ccc2[nH]cc(/C=C/c3cc[n+](C)cc3)c2c1 | – | 1.4 µM (active)
21 | S=C(Nc1ccccc1)N1CCn2c1nc1ccccc12 | -7.52 | –
22 | S=C(NC1CCCCC1)N(CCc1ccccc1)CCc1ccccc1 | -2.16 | –
23 | CCOC(=O)C1C(=O)C=C(/C=C/c2ccc(N(C)C)cc2)CC1c1ccccc1 (stereo not given) | – | 10.3 µM (active)

Row | SMILES | max response [%] | Potency
24 | CCN(CC)c1ccc(/C=C/c2ccnc3ccccc23)cc1 | – | 6.51 µM (active)
25 | N#C/C(=C/c1cccs1)c1ccccn1 | – | 17.7 µM (active)
26 | O=C(Nc1cc(Cl)cc2c1-c1ccc(Cl)cc1C2O)C(Cl)Cl (stereo not given) | -15.3 | –
27 | Cc1cc(N(C)C)c(C)cc1/C=C/c1ccnc2ccccc12 | – | 18.4 µM (active)
28 | CCOC(=O)c1ccc(NC(=O)CSc2nc(-c3ccc(F)cc3)cc(C(F)(F)F)c2C#N)cc1 | – | 18.4 µM (active)
29 | Cn1nnc2c[n+](CC(=O)c3ccc(Cl)cc3)cc(Br)c21 | – | 17.7 µM (active)
30 | CC1CC(=O)C2=C(C1)OC(N)=C(C#N)C2c1coc2ccccc2c1=O (stereo not given) | -25.1 | –
31 | CC(C)c1cccc(-c2ccc3c(c2)S(=O)(=O)c2cccc(C(=O)NCc4ccccc4)c2C3=O)c1 | -28.2 | –
32 | CCN(CC)C(=O)c1sc2nc(-c3cccs3)cc(-c3ccc(Cl)cc3)c2c1N | – | 15.8 µM (active)
33 | CN(C)c1ccc(/C=C2/C[N+](C)(C)C/C(=C/c3ccc(N(C)C)cc3)C2=O)cc1 | – | 2.59 µM (active)
34 | Cn1c(=O)c2c(nc(NC3CCCC3)n2C)n(C)c1=O | -0.225 | –
35 | Cc1ccc(C2C(C(=O)c3cccs3)=C(O)C(=O)N2c2nnc(C)s2)cc1 (stereo not given) | – | 19.8 µM (active)
36 | Cc1sc(NC(=O)c2sc3nc4c(C)cccc4cc3c2N)c(C#N)c1C | – | 17.7 µM (active)
37 | N#CC(C(=O)NCc1ccccc1)c1nc2ccccc2nc1N1CCCC1 (stereo not given) | -25.3 | –
38 | COc1c(-c2ccc(O)c(O)c2)oc2cc(O)cc(O)c2c1=O | – | 14 µM (active)
39 | Cc1nc(C)c(C(=O)OCC(=O)Nc2ccccc2SCC#N)s1 | – | 15.8 µM (active)
40 | CCN(CC)c1ccc(/C=C(/C#N)c2nc3ccccc3[nH]2)c(OC(C)C)c1 | – | 2.06 µM (active)
41 | Cc1ccc(S(=O)(=O)N2CCN(C(=O)CSC(=S)N3CCCC3)CC2)c(C)c1 | 1.16 | –
42 | O=C(NC1CCCCC1)c1cccc2c1C(=O)c1ccc(N3CCC(Cc4ccccc4)CC3)cc1S2(=O)=O | – | 12.5 µM (active)
43 | C=CCN1C=CC(=CC=C(C#N)C#N)C=C1 | – | 11.2 µM (active)
44 | N#CC1=C(N)Oc2cc(N)ccc2C1c1ccc(F)cc1F (stereo not given) | – | 18.4 µM (active)
45 | COc1cc(/C=C2\SC(=S)N(NC(=O)c3ccc(O)c(OC)c3)C2=O)ccc1O | -7.15 | –
